Compound activity deposited in PubChem by National Center for Advancing Translational Sciences (NCATS).
Rows were chosen to be rich in hits. Some 8.5% of all compounds tested hit in one or more screens of this group.
RGS12 GoLoco inh: inhibitors of human Gai1-RGS12 GoLoco interaction (red fluorophore); P63096; actives 0.44% (n = 230,000); Potency, µM (titrated, usually from 61.6 µM), for the others: top-dose activity, negative = inhibition, usual class: inhibitors; Gai1:RGS12 GoLoco peptide FP, rhodamine, 10 min; active = well fitted inhibition curve with a large enough effect, not every such curve was filed as active; inactive = no such curve, though single readings can be large or run the other way; note: potency is the fitted concentration of half-maximal effect; nearly all actives have a fitted effect of over 30% in size
Target sequence (P63096 whole entry, looked up): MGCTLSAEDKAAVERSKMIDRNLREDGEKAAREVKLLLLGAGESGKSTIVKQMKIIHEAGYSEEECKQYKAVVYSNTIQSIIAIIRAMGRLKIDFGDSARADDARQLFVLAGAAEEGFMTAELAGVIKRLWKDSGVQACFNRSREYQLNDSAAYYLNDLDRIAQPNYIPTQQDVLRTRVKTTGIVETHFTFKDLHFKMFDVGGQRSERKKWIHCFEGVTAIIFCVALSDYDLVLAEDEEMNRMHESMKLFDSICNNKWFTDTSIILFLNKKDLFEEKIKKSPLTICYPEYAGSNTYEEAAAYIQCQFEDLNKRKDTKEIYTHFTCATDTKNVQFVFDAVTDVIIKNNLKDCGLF
Sfp PPTase inh: Sfp phosphopantetheinyl transferase inhibition. Biochemical Sfp PPTase activity, qHTS. AID 1490. Potency, µM, inactives show largest response in the series, negative = inhibition, usual class: inhibitors. actives 3.5% (n = 310,000). Q9F4F7; active = well fitted curve in the direction sought with a large enough effect; inconclusive = small, poorly fitted or top-dose-only effect, or another doubt; inactive = no such curve, though single readings can be large; an effect the other way counts as inactive or inconclusive;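 note: the enzyme is Sfp with the accession as filed and its product quenches rhodamine fluorescence; potency is the fitted concentration of half-maximal effect; 0% = enzyme reaction without inhibitor and -100% = no enzyme wells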
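Compounds were incubated with enzyme (final 15 nM) for 15 min at room temperature before substrate addition started the reaction. Fluorescence at 525 nm excitation, 598 nm emission was recorded immediately and after 30 minutes.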
Coupling enz: counter-screen for Giardia aldolase inhibitors: coupling enzyme system | coupling enzyme system counterscreen, AmpLite Red fluorescence | activity change, negative = inhibition, % at 58.2 µM, hits read low | actives 0.67% (n = 290,000); in the data active = activity change below about -30%
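Counterscreen lacking aldolase: glyceraldehyde-3-phosphate coupling-enzyme reagent preincubated 10 min at RT with compound (at 57.5 uM final), then substrate/coupling system with AmpLite Red added; fluorescence read at 525/598 nm after 20 min RT.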
KDM4E inh: blocks human JMJD2E demethylase activity. JMJD2E catalytic domain, FDH-coupled NADH fluorescence (FDH is formaldehyde dehydrogenase). Potency, µM (titrated, usually from 57.1 µM), inactives show at the highest dose activity change, negative = inhibition, usual class: inhibitors. actives 1.6% (n = 230,000). AID 2147;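 note: potency is the fitted concentration of half-maximal effect; 0% = wells with enzyme and -100% = buffer wells without enzyme; nearly all actives have a fitted effect of over 50% in size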
ALDH1A1 block: blocks purified human ALDH1A1 activity. P00352. Purified ALDH1A1, NADH fluorescence, propionaldehyde substrate. Potency, µM (top dose mostly 75.3 µM), without a hit: at the highest dose activity, negative = inhibition, actives largely listed as inhibitors. actives 7.3% (n = 220,000). AID 1030;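 note: potency is the fitted concentration of half-maximal effect; plate controls were no enzyme wells and a reference inhibitor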
NPSR antag: antagonists of human neuropeptide S receptor cAMP signaling | Q6W5P4 | CHO-NPSR cells, cAMP TR-FRET, antagonist mode | Potency, µM (top dose mostly 38.3 µM), without a hit: top-dose activity change, negative = inhibition, usual class: inhibitors | actives 1% (n = 220,000) | AID 1461; active = well fitted curve in the direction sought with a large enough effect; inconclusive = small, poorly fitted or top-dose-only effect, or another doubt; inactive = no such curve, though single readings can be large; an effect the other way counts as inactive or inconclusive; note: potency is the fitted concentration of half-maximal effect; nearly all actives have a fitted effect of over 50% in size
Target sequence (Q6W5P4 whole entry, looked up): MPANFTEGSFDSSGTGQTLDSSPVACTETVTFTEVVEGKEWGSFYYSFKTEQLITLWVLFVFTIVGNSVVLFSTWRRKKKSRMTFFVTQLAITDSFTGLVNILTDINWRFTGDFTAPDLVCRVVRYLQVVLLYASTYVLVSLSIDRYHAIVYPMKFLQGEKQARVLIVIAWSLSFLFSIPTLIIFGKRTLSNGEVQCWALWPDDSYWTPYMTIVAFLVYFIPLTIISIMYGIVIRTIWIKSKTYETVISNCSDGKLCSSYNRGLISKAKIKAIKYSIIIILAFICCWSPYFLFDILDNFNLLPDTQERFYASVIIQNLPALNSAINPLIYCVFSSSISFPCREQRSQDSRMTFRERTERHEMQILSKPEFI
* = called active by the depositor; ! = a repeat was not active; [ ] = remark or other dose. Unless noted, calls come from the whole dose curve; as a rule, active = well fitted inhibition curve with a large enough effect (not every such curve was filed as active); inconclusive = small, poorly fitted or top-dose-only effect, or another doubt; inactive = no such curve, though single readings can be large or run the other way. Unless noted, % is set by controls: 0 for no effect and ±100 for the full control effect.

Results for O=C(O)CN1C(=O)/C(=C\C(Br)=C\c2ccccc2)SC1=S ?
Sfp PPTase inh: 56µM*; Coupling enz: -20

Results for O=C(O)CNS(=O)(=O)c1cc(Cl)c(Cl)cc1Cl ?
RGS12 GoLoco inh: 1%; Sfp PPTase inh: -2%; Coupling enz: 2; KDM4E inh: 8%; ALDH1A1 block: 15%; NPSR antag: -10%[46.1 µM]

Results for CN1CCN(NC(=S)Nc2ccc(OC(F)F)cc2)CC1 ?
RGS12 GoLoco inh: 8%; Sfp PPTase inh: 56µM*; Coupling enz: 5; KDM4E inh: 5%; ALDH1A1 block: -2%; NPSR antag: 9%

What do the screens show for `COc1ccc(NCCNc2ccc(OC)cc2)cc1`?
RGS12 GoLoco inh: 4%; Sfp PPTase inh: -3%; Coupling enz: -35*; KDM4E inh: -11%; ALDH1A1 block: -14%; NPSR antag: -2%[46.1 µM]

What do the screens show for `Cc1cc(/C=C2\SC(=O)N(C)C2=O)c(C)n1-c1ccc(O)cc1`?
Sfp PPTase inh: -20%; Coupling enz: -2

How did O=C(NCc1cccnc1)c1ccc(-c2cc(Cl)ccc2Cl)o1 do in these assays?
RGS12 GoLoco inh: -7%; Sfp PPTase inh: 56µM*; Coupling enz: -3; KDM4E inh: -2%; ALDH1A1 block: 7.1µM*; NPSR antag: 11%

What do the screens show for `Cc1ccc(Cl)cc1N(Cc1ccc(C(=O)NCc2cccnc2)cc1)S(=O)(=O)c1ccccc1`?
RGS12 GoLoco inh: 3%; Sfp PPTase inh: -2%; Coupling enz: 7; KDM4E inh: -3%; ALDH1A1 block: -1%; NPSR antag: inconclusive

What do the screens show for `CCCCn1c(C)cc2c(c1=O)[C@H]1O[C@](CCCC)(Cc3c1ccc1ccccc31)O2`?
Sfp PPTase inh: 20%; Coupling enz: 0

Results for O=C(/C=C/c1cccc(F)c1)c1ccc(N2CCOCC2)cc1 ?
RGS12 GoLoco inh: 31%; Sfp PPTase inh: -13%; Coupling enz: 1; KDM4E inh: 7%; ALDH1A1 block: 13µM*; NPSR antag: inconclusive

How did COc1ccc(C(C[N+](=O)[O-])c2c(-c3ccccc3)cc3ccccn23)c(OC)c1 (stereo not drawn) do in these assays?
RGS12 GoLoco inh: 38%; Sfp PPTase inh: 45µM*; Coupling enz: -19; KDM4E inh: -6%; ALDH1A1 block: inconclusive; NPSR antag: -15%[46.1 µM]

What do the screens show for `O=C(N1CCN(Cc2ccc3c(c2)OCO3)CC1)C(Cl)(Cl)Cl`?
Sfp PPTase inh: 20%; Coupling enz: 0

Results for COCCOC(=O)C1=C(C)NC2(O)c3ccccc3C(=O)C12O (stereo not drawn) ?
RGS12 GoLoco inh: -8%; Sfp PPTase inh: 89µM*; Coupling enz: -27; KDM4E inh: 9%; ALDH1A1 block: 11µM*; NPSR antag: 33%

What do the screens show for `COC(=O)c1cccc(OCC(O)Cn2cnc3cc(C)c(C)cc32)c1` (stereo not drawn)?
RGS12 GoLoco inh: -7%; Sfp PPTase inh: 89µM*; Coupling enz: 2; KDM4E inh: -5%; ALDH1A1 block: 9%; NPSR antag: -27%[46.1 µM]

What do the screens show for `COc1ccc(C(=O)N/N=C\c2coc3ccccc3c2=O)cc1`?
RGS12 GoLoco inh: 4%; Sfp PPTase inh: 11%; Coupling enz: 0; KDM4E inh: -2%; ALDH1A1 block: 3.5µM*; NPSR antag: -10%

What do the screens show for `CCCCNC(=S)NCc1ccc2[nH]c3c(c2c1)CCCC3`?
RGS12 GoLoco inh: 0%; Sfp PPTase inh: -5%; Coupling enz: 1; KDM4E inh: -11%; ALDH1A1 block: 7%; NPSR antag: -7%

What do the screens show for `Cc1noc(C)c1-c1cc(NCCN2CCOCC2)ncn1`?
RGS12 GoLoco inh: -14%; Sfp PPTase inh: -25%; Coupling enz: 3; ALDH1A1 block: 20µM*

What do the screens show for `Cc1cc(N/N=C/c2ccc(Cl)cc2Cl)nc(NCc2ccccc2)n1`?
RGS12 GoLoco inh: -16%; Sfp PPTase inh: inconclusive; Coupling enz: -3; KDM4E inh: -7%; ALDH1A1 block: -6%; NPSR antag: inconclusive

Results for O=C(CN1C(=O)C2(OCCO2)c2ccccc21)c1ccc(Br)cc1 ?
Sfp PPTase inh: 9%; Coupling enz: -1; KDM4E inh: -4%; ALDH1A1 block: 14µM*; NPSR antag: -20%[46.1 µM]

What do the screens show for `O=C(CC(c1ccco1)C1CCCCC1=O)c1ccco1` (stereo not drawn)?
RGS12 GoLoco inh: -2%; Sfp PPTase inh: -5%; Coupling enz: 3; KDM4E inh: -6%; ALDH1A1 block: 25µM*; NPSR antag: -7%[46.1 µM]

Results for COc1ccccc1-c1nnc(SCC(=O)Nc2c(Cl)cccc2Cl)o1 ?
RGS12 GoLoco inh: 11%; Sfp PPTase inh: -1%; Coupling enz: 5; KDM4E inh: 3%; ALDH1A1 block: 22µM*; NPSR antag: -15%[46.1 µM]

How did O=C(/C(N=Nc1cccc([N+](=O)[O-])c1)=C(/O)c1ccc(Br)cc1)C(F)(F)F do in these assays?
RGS12 GoLoco inh: 3%; Sfp PPTase inh: 12%; Coupling enz: 1; KDM4E inh: 6%; NPSR antag: 6.3µM*

Results for COc1cccc2cc(C(N)=O)/c(=N/NC(=O)COc3ccc(Cl)cc3)oc12 ?
RGS12 GoLoco inh: 8%; Sfp PPTase inh: 4%; Coupling enz: 3; KDM4E inh: -9%; ALDH1A1 block: 4%; NPSR antag: 15%

What do the screens show for `CCCCN1C(=O)/C(=c2\sc3nc(=O)c(-c4ccccc4)nn3c2=O)c2ccccc21`?
RGS12 GoLoco inh: 8%; Sfp PPTase inh: 16µM*; Coupling enz: 4; KDM4E inh: -22%; ALDH1A1 block: 4.5µM*; NPSR antag: -7%[46.1 µM]

How did CCc1cccc(C)c1NC(=O)CSc1nc2ccncc2[nH]1 do in these assays?
Sfp PPTase inh: 10%; Coupling enz: 0

What do the screens show for `CCN1/C(=C\C(C)=O)Sc2ccc(OC)cc21`?
RGS12 GoLoco inh: -99%; Sfp PPTase inh: 2%; Coupling enz: -1; KDM4E inh: -2%; ALDH1A1 block: 3%; NPSR antag: -5%[46.1 µM]

What do the screens show for `COc1cc2c(cc1NC(=O)c1cccnc1)CCCC2`?
RGS12 GoLoco inh: 9%; Sfp PPTase inh: -2%; Coupling enz: -1; KDM4E inh: -1%; ALDH1A1 block: 28µM*; NPSR antag: -8%[46.1 µM]

Results for CC(=O)c1ccc(N2CCN(c3ccc(C(N)=O)cc3[N+](=O)[O-])CC2)cc1 ?
RGS12 GoLoco inh: 7%; Sfp PPTase inh: -6%; Coupling enz: 5; KDM4E inh: -1%; ALDH1A1 block: 4%; NPSR antag: 9%

Results for CC(=O)c1c(CC(=O)O)[nH]n(-c2nc3ccccc3s2)c1=O ?
RGS12 GoLoco inh: 45%; Sfp PPTase inh: 8%; Coupling enz: 1; KDM4E inh: -1%; ALDH1A1 block: -73%; NPSR antag: -17%[46.1 µM]
